# Experiments:
# Test in all cases: pooled miR-30 sensor sort-seq; sequence = guide strand
# Settings in all cases: shRNA
# [1] = molecular target: SPRR2B
# [2] = molecular target: SPOPL
# [3] = molecular target: SPSB2
# [4] = molecular target: SQRDL
# [5] = molecular target: SPOCK1
# [6] = molecular target: SRSF11
# [7] = molecular target: SSR4
# [8] = molecular target: ST6GAL2
# [9] = molecular target: STK32B
# [10] = molecular target: STX12
# [11] = molecular target: SULT1A2
# [12] = molecular target: SYT2
# [13] = molecular target: SYTL4
# [14] = molecular target: SYTL1
# [15] = molecular target: TAAR8
# [16] = molecular target: TAS1R2
# [17] = molecular target: TBC1D10A
# [18] = molecular target: TAS2R31
# [19] = molecular target: TBC1D7
# Also: reference of the scale not given here.
sequence,measurement,setting,value
TCTGGGAACTGACAAAGCCAAG,sensor-assay potency score (higher = more potent),[1],-1.68
TTGCACAGGTGGTAGAAGCTCA,sensor-assay potency score (higher = more potent),[1],-0.478
AAATTTTACTACTTTAACCTGT,sensor-assay potency score (higher = more potent),[2],0.191
TCCATGATAAGCTTTGATGAGA,sensor-assay potency score (higher = more potent),[1],-1.51
TAAGGGGAAAGAAGCTCCCTAT,sensor-assay potency score (higher = more potent),[1],-0.405
TTGATTTCCGCAGAGCTTGGGT,sensor-assay potency score (higher = more potent),[3],-0.0773
TTTTGCTCGAACTTCACTTTTG,sensor-assay potency score (higher = more potent),[2],-1.29
TTGTCCTATCAAGTATTCCTGA,sensor-assay potency score (higher = more potent),[4],-0.574
TCGCACATGACCTTCAGCCGTT,sensor-assay potency score (higher = more potent),[2],-0.42
TATTTGTATTAGTATGTCCTGA,sensor-assay potency score (higher = more potent),[2],-0.376
TTGCTCTGATGGTACAGCTTCC,sensor-assay potency score (higher = more potent),[3],-0.719
TTGCTATCAGGGAACATCATGG,sensor-assay potency score (higher = more potent),[1],-0.524
TCTCTCTGGCACCTCCAGCTGC,sensor-assay potency score (higher = more potent),[3],-1.35
TTGTCTAGGAAATTGCCGTGGT,sensor-assay potency score (higher = more potent),[5],0.282
TGTCGAAGTACACTGCACCTAT,sensor-assay potency score (higher = more potent),[2],-0.0442
TTGTGGCGCACACACAGGCGGC,sensor-assay potency score (higher = more potent),[3],-1.68
TTGAATAGCCCCTCTTACCCCG,sensor-assay potency score (higher = more potent),[3],-0.468
TTTGGGGTTCCAACCGTGGCGC,sensor-assay potency score (higher = more potent),[3],-1.17
TGAAGCTCTGGGAACTGACAAA,sensor-assay potency score (higher = more potent),[1],-1.43
TCTTCTTGCTTGTTGATCGTTC,sensor-assay potency score (higher = more potent),[6],0.0447
TTAGGGACTGTGCTTCTCGTAC,sensor-assay potency score (higher = more potent),[6],-0.978
AATCTAACCTCATAGGTGCCTG,sensor-assay potency score (higher = more potent),[7],-0.709
AAGAATCTAACCTCATAGGTGC,sensor-assay potency score (higher = more potent),[7],0.237
TTTGGTTGAATCTTCTCTTTAG,sensor-assay potency score (higher = more potent),[8],-0.877
AAAGTAGTCGTCATCCTCCGGG,sensor-assay potency score (higher = more potent),[8],0.386
TTCTTGAACACCGCGTCCCAGT,sensor-assay potency score (higher = more potent),[9],-0.825
TTGTCTAAAACTATGCATGGAG,sensor-assay potency score (higher = more potent),[10],-0.297
TTTTCTGATAGTAAGCAGCTCG,sensor-assay potency score (higher = more potent),[10],0.207
TTATTCTGGAGCCTCTTGGTCA,sensor-assay potency score (higher = more potent),[11],-0.61
TGTGTTTTTCAGAGTCTCCATC,sensor-assay potency score (higher = more potent),[11],-0.796
TATCTCATTGAATAACTTCTCC,sensor-assay potency score (higher = more potent),[12],-0.214
TTCATGTACCACATCTTCTGGG,sensor-assay potency score (higher = more potent),[13],0.0201
TTATCCGGGAGGAGGTAGCTTT,sensor-assay potency score (higher = more potent),[14],-1.36
TAGTGGATTAACAGTGTCCCGC,sensor-assay potency score (higher = more potent),[13],-0.966
TTCAACTCTATTTCCTTGGCGC,sensor-assay potency score (higher = more potent),[13],0.409
TATTTCTTCTTCTTGTCAGGAA,sensor-assay potency score (higher = more potent),[12],0.447
TTTATCTCATTGAATAACTTCT,sensor-assay potency score (higher = more potent),[12],-0.172
TAGCCTTTAAAACATCTCCACT,sensor-assay potency score (higher = more potent),[15],-0.818
TTGGCCAGCATGTCGGACCAGT,sensor-assay potency score (higher = more potent),[12],-0.931
TTGTACGTAAGTGTCCAGGGAT,sensor-assay potency score (higher = more potent),[14],0.203
TTGACATAAGGGTCTGAGGTGC,sensor-assay potency score (higher = more potent),[12],-0.653
TACCTGGACTTTCTGAATCTGC,sensor-assay potency score (higher = more potent),[12],-0.968
TTCTGAATCTGCTCGAAGGGGA,sensor-assay potency score (higher = more potent),[12],0.015
TAATCCTTTTCTCATCTGCTTT,sensor-assay potency score (higher = more potent),[13],-1.12
TTGAACACAGGGCTGAGGCTGC,sensor-assay potency score (higher = more potent),[14],0.21
TTTGGGAGCAGACATCTTCTTC,sensor-assay potency score (higher = more potent),[13],-0.722
TTCTTCACCGCCGTCTTGCGCT,sensor-assay potency score (higher = more potent),[14],-1.02
TTATCCAGAGAGTCTCTCCTGG,sensor-assay potency score (higher = more potent),[13],-0.0866
TTTCTTCAACTCTATTTCCTTG,sensor-assay potency score (higher = more potent),[13],-0.969
TTTGGTCTCATATTTCTTCTTC,sensor-assay potency score (higher = more potent),[12],0.677
TAGACGCTCGGACAAGGTCAGA,sensor-assay potency score (higher = more potent),[14],-1.39
TTGACGTAGGGGTCCGAGCGGC,sensor-assay potency score (higher = more potent),[14],-0.281
TATAGCTTGTTGTTTAGCTATA,sensor-assay potency score (higher = more potent),[15],-1.63
TTTGGCAAACATGTCCTCCTGA,sensor-assay potency score (higher = more potent),[12],0.92
AACACTGAGAATCAAATCCTTT,sensor-assay potency score (higher = more potent),[13],-1.16
TTTCACAGCAGCCTCAGCCTCC,sensor-assay potency score (higher = more potent),[14],-0.778
TAATATATCAACTGTATACGGT,sensor-assay potency score (higher = more potent),[15],-0.194
TCAATTAATATATCAACTGTAT,sensor-assay potency score (higher = more potent),[15],-0.769
TTCACCGCCGTCTTGCGCTTGC,sensor-assay potency score (higher = more potent),[14],-0.681
TCATGTACCACATCTTCTGGGC,sensor-assay potency score (higher = more potent),[13],0.653
TCGCACAACCCTTGTACGCTGG,sensor-assay potency score (higher = more potent),[14],-0.836
TTAGTGTACTCTGAAGGCCTGA,sensor-assay potency score (higher = more potent),[13],-0.464
TTTCTGAATCTGCTCGAAGGGG,sensor-assay potency score (higher = more potent),[12],-0.751
TTCTCTTTCACAGCAGCCTCAG,sensor-assay potency score (higher = more potent),[14],-1.16
TTGAATAACTTCTCCTTCAGTT,sensor-assay potency score (higher = more potent),[12],0.105
TCTCATTGAATAACTTCTCCTT,sensor-assay potency score (higher = more potent),[12],-0.0548
TTCTTTAGTCGCCTAATCCTTT,sensor-assay potency score (higher = more potent),[13],-1.13
TTTCATGTACCACATCTTCTGG,sensor-assay potency score (higher = more potent),[13],-0.423
TATAAGAAAAATCTTACTGTAA,sensor-assay potency score (higher = more potent),[15],-0.203
TGAGGTCCAACAGTCCTTCAGT,sensor-assay potency score (higher = more potent),[14],-0.459
TTCCTGCGCATAGACGCTCGGA,sensor-assay potency score (higher = more potent),[14],-0.515
TAGAAGGTCATGCTGAGGGTGA,sensor-assay potency score (higher = more potent),[16],-0.126
ATCGCCTCCAGTTTCTCGCTGT,sensor-assay potency score (higher = more potent),[17],-0.233
TTACAGTCGCATCTGAAAGGTA,sensor-assay potency score (higher = more potent),[18],-0.265
TTGAGCATGTCCAGCCACTTGG,sensor-assay potency score (higher = more potent),[17],-0.533
TCCAATAACAAATAGAACCACT,sensor-assay potency score (higher = more potent),[18],-1.14
TTCTTTTCTTCAACTCCACGAA,sensor-assay potency score (higher = more potent),[19],-0.5
TTTGTTATCTTCTCTGCACTGT,sensor-assay potency score (higher = more potent),[19],0.575
ATAGGTGTCGCTGCTCACCAGC,sensor-assay potency score (higher = more potent),[16],-0.83
TACAGTCGCATCTGAAAGGTAC,sensor-assay potency score (higher = more potent),[18],-0.71
TTGTTGAGCATGTCCAGCCACT,sensor-assay potency score (higher = more potent),[17],-1.14
TTCATCTTCAGTGTGGTTGAGG,sensor-assay potency score (higher = more potent),[16],-0.161
TAGACCGCAGAGTACACGCTGT,sensor-assay potency score (higher = more potent),[16],-0.157
TTGGGGGCTGAGTCCTTCGGGG,sensor-assay potency score (higher = more potent),[17],-1.22

# Source: the OligoGym collection
